Results filed as inconclusive are left out. A number with no mark means an inactive call. Activity calls are given as the source filed them. The call rests on the fitted dose curve; in most records, active means well fitted inhibition curve with a large enough effect; inconclusive means small, poorly fitted or top-dose-only effect; inactive means no such curve, though single readings can be large or run the other way.
Assay: qHTS Screen of the MIPE 4.0 Collection Against Ewings Sarcoma (RDES) (AID 1259252); further: nearly all actives have a fitted effect of over 35% in size;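 on viability (percent of control): 100% = DMSO-treated cells and 0% = medium-only wells without cells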
Details: RD-ES Ewing sarcoma viability, CellTiter-Glo, 48 h; series mostly up to 45.8 µM; viability (percent of control): at the top concentration
Source text: There is a large unmet medical need for treatments for Ewing sarcoma, a pediatric sarcoma. We sought to identify compounds that inhibited Ewing sarcoma cells in vitro with the goal to then test promising drugs in two drug combinations in vitro to look for synergistic drug combinations. Promising combinations would then proceed to additional validation, including in vivo testing.
Using the NCATS developed oncology compound library called the Mechanism of Interrogation Plate (MIPE), four Ewing sarcoma cell lines were evaluated (TC32, TC71, RDES, EW8). Compounds, in a 12-point titration series, were incubated with cells for 48 hours and the read out was cell viability (CellTiter-Glo from Promega). These initial experiments were used to select appropriate concentrations of each single agent for subsequent two-drug matrix combinations such that the concentrations in the matrices would span both activity and non-activity.
Cells, in the log phase of growth, were seeded in 5 uL of RPMI plus 5% FBS, […] L-glutamine, 100 U/ml penicillin and 100 ug/ml streptomycin into 1536-well solid-bottom white tissue culture treated Greiner Bio One Plates (789173-F) using a MultiDrop Combi (Thermofisher Scientific) dispenser and a small sterile cassette. One column was media alone to be used as a :"no cells" control. The plates were then covered with sterilized stainless steel gasketed lids from Kalypsys. After allowing cells to attach for 4 hours, 23 nL of test compound or control (negative control DMSO and positive control 9.2 uM Bortezomib-final) were added from a 1536-well polypropylene compound source plate to each well using a 1536 head pin tool from Kalypsys. Cells were then incubated for 48 hours at 37C, 95% relative humidity and 5% CO2. After 48 hours, plates were removed from the incubator and 3 uL of CellTiter-Glo (Promega) was added using an Aurora Flying Reagent Dispenser Bioraptor. Plates were incubated at room temperature for 10 minutes prior to reading the luminescence on the Viewlux (PerkinElmer). The relative luciferase units are used to calculate the percent activity using the activity of DMSO in the cells and no cells columns for normalization of no inhibition and full inhibition respectively.
Potency means the concentration at half of the fitted maximal effect.

SMILES | viability (percent of control) [%] | Potency
O=C(Oc1ccc([N+](=O)[O-])cc1)N1CCN(Cc2cccc(Oc3ccccc3)c2)CC1 | 95 | –
CC=C(C)C(=O)N[C@@H](c1ccccc1)[C@@H](O)C(=O)O[C@H]1C[C@@]2(O)[C@@H](OC(=O)c3ccccc3)[C@@H]3[C@]4(OC(C)=O)CO[C@@H]4C[C@H](O)[C@@]3(C)C(=O)[C@H](OC(C)=O)C(=C1C)C2(C)C | 12 | –
O=C(Oc1ccc([N+](=O)[O-])cc1)N1CCC(C(O)(c2ccc3c(c2)OCO3)c2ccc3c(c2)OCO3)CC1 | – | 16600 nM (active)
Cc1ccccc1-n1c(Cn2ncc3c(N)ncnc32)nc2cccc(C)c2c1=O | – | 10500 nM (active)
C[C@H]([C@H](O)CCC(C)(C)O)[C@H]1CC[C@@]2(O)C3=CC(=O)[C@@H]4C[C@@H](O)[C@@H](O)C[C@]4(C)[C@@H]3CC[C@]12C | 124 | –
CN(C)NC(=O)CCC(=O)O | – | 26400 nM (active)
CN[C@@H]1Cc2cccc3[nH]c(=O)n(c23)C1 | 122 | –
CN(C)[C@@H]1C(=O)C(C(N)=O)=C(O)[C@@]2(O)C(=O)C3=C(O)c4c(O)cccc4[C@@](C)(O)[C@H]3[C@H](O)[C@@H]12 | 121 | –
O=C(Nc1ccncc1)C(=O)c1cn(Cc2ccc(Cl)cc2)c2ccccc12 | – | 93.5 nM (active)
CC(=O)Nc1ccc(OC[C@](C)(O)C(=O)Nc2ccc([N+](=O)[O-])c(C(F)(F)F)c2)cc1 | 105 | –
C[C@]12Cc3cn[nH]c3C[C@@H]1CC[C@@H]1[C@H]2CC[C@@]2(C)[C@H]1CC[C@]2(C)O | – | 2960 nM (active)
CC(C)(C)[C@]1(O)C[C@@H]2OC(=O)C[C@@]23C(=O)O[C@@H]2OC(=O)[C@H](O)C213 (stereo not given in full) | 116 | –
COC[C@H]1OC(=O)c2coc3c2[C@@]1(C)C1=C(C3=O)[C@@H]2CC[C@H](O)[C@@]2(C)C[C@@H]1OC(C)=O | – | 5900 nM (active)
CC1=NN=C(c2ccc(N)cc2)c2cc3c(cc2C1)OCO3 | 106 | –
COc1ccc(CC2NCCc3cc(OC)c(OC)cc32)cc1OC (stereo not given) | – | 23500 nM (active)
COC(=O)[C@@H](N)CCCN=C(N)N[N+](=O)[O-] | 110 | –
CO[C@H]1CCC(O[C@H]2C[C@H]([C@]3(C)CC[C@]4(C[C@H](O)[C@@H](C)[C@@H]([C@@H](C)C=C(C)C(=O)[C@H](C)C[C@H](C)C(=O)O)O4)O3)O[C@]3(O[C@@H]([C@H]4O[C@@](O)(CO)[C@H](C)C[C@H]4C)C[C@H]3C)[C@H]2C)O[C@H]1C (stereo not given in full) | – | 418 nM (active)
CC[C@@H](C(N)=O)N1CCCC1=O | 107 | –
O=c1cccc2n1CC1CNC[C@H]2C1 | 100 | –
CC(C)(O)C(=O)Nc1ccc([N+](=O)[O-])c(C(F)(F)F)c1 | – | 14800 nM (active)

SMILES | viability (percent of control) [%] | Potency
COc1cccc2c1[C@]13CCN(CC4CC4)[C@H](C2)[C@]1(OC)CCC(=O)C3 | 129 | –
CC(=O)O[C@@]12CO[C@H]1C[C@H](O)[C@@]1(C)C(=O)[C@H](O)C3=C(C)[C@@H](O)C[C@@](O)([C@@H](OC(=O)c4ccccc4)[C@@H]21)C3(C)C | – | 2350 nM (active)
O=C1CCC[C@@H]2[C@H]3CCCN4CCC[C@@H](CN12)[C@@H]34 | 115 | –
CCN(CC)C(=O)c1ccc(C2=CC3(CCNCC3)Oc3cccc(O)c32)cc1 | 117 | –
CC(=CCCC1=CCC(C2=CC(=O)OC2O)OC1O)CCC1=C(C)CCCC1(C)C (stereo not given) | – | 18700 nM (active)
C[C@@]12OC(=O)[C@]1([C@@H](O)[C@@H]1C=CCCC1)NC(=O)[C@H]2CCCl | – | 37.2 nM (active)
C[C@]12CC[C@H](O)CC1=CC[C@H]1[C@H]3CCC(=O)[C@@]3(C)CC[C@@H]12 | – | 4180 nM (active)
CC(C)N[C@@H]1CCn2c(=O)[nH]c3cccc(c32)[C@@H]1O | – | 1180 nM (active)
C[C@]12CC[C@H]3[C@@H](CCC4=CC(=O)CC[C@@]43C)[C@H]1CC[C@H]2OC(=O)CCC1CCCC1 | 109 | –
Cc1c(N)nc([C@H](CC(N)=O)NC[C@@H](N)C(N)=O)nc1C(=O)N[C@H](C(=O)N[C@@H](C)[C@H](O)[C@@H](C)C(=O)N[C@@H](C(=O)NCCc1nc(-c2nc(C(=O)NCCC[S+](C)C)cs2)cs1)[C@@H](C)O)C(O[C@H]1O[C@H](CO)[C@H](O)[C@@H](O)[C@@H]1O[C@H]1O[C@H](CO)[C@@H](O)[C@H](OC(N)=O)[C@H]1O)c1cnc[nH]1 (stereo not given in full) | – | 1050 nM (active)
COC1=C[C@@H]2[C@@H]3Cc4ccc(OC)c(O)c4[C@]2(CCN3C)CC1=O | – | 4690 nM (active)
NC1=NC(=O)N2CC12 (stereo not given) | 117 | –
COc1cc([C@@H]2c3cc4c(cc3[C@@H](O)C3COC(=O)C32)OCO4)cc(OC)c1O (stereo not given in full) | – | 23.5 nM (active)
O=[N+]([O-])c1ncc[nH]1 | 109 | –
CC(C)N(CCNC(=O)CN1CCCC1=O)C(C)C | 119 | –
CC(C)[C@]12O[C@@H]1[C@@H]1O[C@]13[C@]1(O[C@H]1C[C@@H]1C4=C(CC[C@@]13C)C(=O)OC4)[C@H]2O | 1.49 | –
c1ccc2c(CN3CCNCC3)cccc2c1 | 110 | –
COc1ccc(N(C(=O)Oc2c(C)cccc2C)c2ccnc(Nc3ccc(N4CCN(C)CC4)cc3)n2)c(OC)c1 | – | 1870 nM (active)
Cc1ccccc1-n1c(Cn2cnc3c(N)ncnc32)nc2cccc(C)c2c1=O | – | 1180 nM (active)
CC[C@@H]1[C@@H](C)O[C@@](O)([C@@H](C)[C@H](O)[C@H](C)[C@H]2OC(=O)C=CC=C[C@@H](C)[C@@H]([C@@H](C)[C@@H](O)[C@H](C)[C@@]3(O)C[C@H](O[C@H]4C[C@H](O)[C@H](O)[C@H](C)O4)[C@H](CC)[C@@H](C)O3)OC(=O)C=CC=C[C@@H]2C)C[C@H]1O[C@H]1C[C@H](O)[C@H](O)[C@H](C)O1 | – | 662 nM (active)

From PubChem BioAssay (NCATS)
